Experimental data: PubChem BioAssay (EPA / NIEHS)
Where “and” joins values, the source holds several entries; their conditions need not be identical. Equal values may be shown once. Results filed as inconclusive are left out. Where a structure was tested more than once in an assay, its records may differ in their call. Calls of active or inactive are those of the source. Rule for the calls, unless noted: active = hit-call score of the fitted dose curve at least 0.9, where 1 is the maximum; inactive = score below 0.9.

Key:
[1] = read-out: Collagen I, COL1A1 (gene 1277); assay: BSK_MyoF_CollagenI: BioMAP Diversity Plus: MyoF Assay for Collagen I Biomarker Activity (AID 2284238); conditions: primary human lung fibroblasts
In short: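 Multiplexed primary human lung fibroblast system; Collagen I measured by ELISA at 24 h post-dose. Increases are referenced to DMSO.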

[2] = read-out: Collagen III, COL3A1 (gene 1281); assay: BSK_MyoF_CollagenIII: BioMAP Diversity Plus: MyoF Assay for Collagen III Biomarker Activity (AID 2284239); conditions: primary human lung fibroblasts
In short: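 Compounds are added to primary human lung fibroblasts and left for 24 hours. Collagen III is then quantified by ELISA. Analysis takes DMSO as baseline and fits increases in signal.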

[3] = read-out: Interleukin 17F (IL17F), IL17F (gene 112744); assay: BSK_BT_xIL17F: BioMAP Diversity Plus: BT Assay for Interleukin 17F (IL17F) Biomarker Activity (AID 2284243); conditions: primary human B cells with PBMC
In short: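 Measures secreted IL-17F from a human B cell plus PBMC co-culture at 24 h post-dose by Luminex xMAP, with DMSO defining baseline activity.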

[4] = read-out: Actin alpha 1 (ACTA1), ACTA1 (gene 58); assay: BSK_MyoF_ACTA1: BioMAP Diversity Plus: MyoF Assay for Actin alpha 1 (ACTA1) Biomarker Activity (AID 2284244); conditions: primary human lung fibroblasts
In short: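 Measured by ELISA: alpha-smooth muscle actin in human primary lung fibroblasts 24 h after dosing, with DMSO as baseline and upward signal change as the fitted direction.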

[5] = read-out: Interleukin 2 (IL2), IL2 (gene 3558); assay: BSK_BT_xIL2: BioMAP Diversity Plus: BT Assay for Interleukin 2 (IL2) Biomarker Activity (AID 2284245); conditions: primary human B cells with PBMC
In short: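 Secreted interleukin-2 from human B cell/PBMC co-cultures, measured 24 h post-dosing by Luminex multiplex immunoassay. Upward-direction curve fitting against DMSO baseline.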

[6] = read-out: Basic fibroblast growth factor (bFGF), FGF2 (gene 2247); assay: BSK_MyoF_bFGF: BioMAP Diversity Plus: MyoF Assay for Basic fibroblast growth factor (bFGF) Biomarker Activity (AID 2284246); conditions: primary human lung fibroblasts
In short: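 In this multiplexed cell system, lung fibroblasts (human primary) receive test chemical for 24 h before ELISA detection of bFGF; DMSO defines baseline and the analysis direction is positive.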

[7] = read-out: Collagen IV, COL4A1 (gene 1282); assay: BSK_MyoF_CollagenIV: BioMAP Diversity Plus: MyoF Assay for Collagen IV Biomarker Activity (AID 2284247); conditions: primary human lung fibroblasts
In short: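 Activity is scored as a signal increase over DMSO in an ELISA for Collagen IV, measured on human lung fibroblasts at 24 h after chemical treatment. Cytotoxicity is checked in parallel cultures by sulforhodamine B total-protein staining.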

[8] = read-out: Plasminogen activator inhibitor-1 (PAI1), SERPINE1 (gene 5054); assay: BSK_MyoF_PAI1: BioMAP Diversity Plus: MyoF Assay for Plasminogen activator inhibitor-1 (PAI1) Biomarker Activity (AID 2284256); conditions: primary human lung fibroblasts
In short: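 Activity reflects increased PAI-1, determined by ELISA and compared with DMSO, in human lung fibroblasts treated for 24 h.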

[9] = read-out: Interleukin-8 (IL8), CXCL8 (gene 3576); assay: BSK_MyoF_IL8: BioMAP Diversity Plus: MyoF Assay for Interleukin-8 (IL8) Biomarker Activity (AID 2284261); conditions: primary human lung fibroblasts
In short: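 In this multiplexed primary-cell system, fibroblasts from human lung are treated with chemicals, and IL-8 is detected by ELISA at 24 h, with DMSO serving as the negative reference.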

Decorin, DCN (gene 1634) = assay: BSK_MyoF_Decorin: BioMAP Diversity Plus: MyoF Assay for Decorin Biomarker Activity (AID 2284265); conditions: primary human lung fibroblasts
In short: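 Lung fibroblast cultures, 24 h chemical exposure. Decorin by ELISA, positive fitting direction, DMSO baseline.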

[10] = BSK_MyoF_SRB: Viability Assessment in the BioMAP Diversity Plus: MyoF Assay (AID 2284267); conditions: primary human lung fibroblasts;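 note: total protein by SRB absorbance in parallel cultures as cytotoxicity measure; cells assessed 24 h after compound addition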
In short: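 Cytotoxicity in primary human lung fibroblasts is gauged by SRB total-protein staining 24 h after dosing, with DMSO as the negative control.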

[11] = CCTE_Mundy_HCI_Cortical_NOG_BPCount: CCTE's Neurite Outgrowth Assay in rat cortical cells for Branch Point Count, Mundy Lab (AID 2284237);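 for AC50: branch points counted about two days after chemical exposure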
In short: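 Measured 50.33 h after dosing, this morphology endpoint uses rat primary cortical cultures labelled for betaIII-tubulin. Branch points are quantified by high-content imaging, with DMSO as negative control and baseline.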

[12] = CCTE_Mundy_HCI_hNP1_Casp3_7: CCTE's Caspase-Glo 3/7 Assay in human neuroprogenitor cells for Apoptosis, Mundy Lab (AID 2284240)
In short: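 Apoptosis is scored by activated caspase-3/7 luminescence in WA09-derived neural progenitor cells, measured 26.5 h after chemical dosing. Values represent gain of signal relative to DMSO vehicle.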

[13] = CCTE_Mundy_HCI_hNP1_CellTiter: CCTE's Cell Titer-Glo 2 Assay in human neuroprogenitor cells for Viability, Mundy Lab (AID 2284241; active = hit-call score of the fitted dose curve at least 0.9, where 1 is the maximum;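 for AC50: a hit is a drop in ATP luminescence versus DMSO meaning reduced viability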)
In short: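 Human neural progenitor cells (hNP1, WA09-derived) were plated on poly-L-ornithine/laminin and grown 40 to 44 hours at 37 °C, 5% CO2 before chemical addition. Twenty-four hours later, ATP was measured by CellTiter-Glo luminescence; loss of signal versus DMSO indicates reduced viability.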

[14] = CCTE_Mundy_HCI_Cortical_Synap_Neur_Matur_NeuronCount: CCTE's Synaptogenesis and Neurite Maturation Assay in rat cortical cells for Neuron Count, Mundy Lab (AID 2284242; active = hit-call score of the fitted dose curve at least 0.9, where 1 is the maximum;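 for AC50: neuron number from Hoechst nuclei and MAP2 staining by high-content imaging; hits reduce neuron count versus DMSO baseline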)
In short: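 Imaging-based neuron count in rat cortical cultures after chemical exposure from DIV 7 to DIV 12, with AraC added at DIV 5. Activity is fitted relative to DMSO.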

Measured: AC50

CC(C=O)Cc1ccc2c(c1)OCO2 (stereo not drawn)
not listed: [10] | [11] | [12] | [13] | [14]
inactive: all other assays above

O=c1oc2ccccc2c(O)c1C(CC(O)c1ccc(-c2ccc(Br)cc2)cc1)c1ccccc1 (stereo not drawn)
inactive: [3] | [5]
active: [1] 1.94 µM | [2] 2.53 µM | [4] 2.76 µM | [6] 11.5 µM | [7] 5.33 µM | [8] 3.64 µM | [9] 19.1 µM | Decorin, DCN (gene 1634) 9.45 µM | [10] 9.02 µM

O=C1C=CC(=O)c2ccccc21
active: [1] 4.3 µM | [2] 4.13 µM | [4] 4.42 µM | [5] 0.714 µM | [6] 4.17 µM | [7] 2.56 µM | [8] 4.23 µM | Decorin, DCN (gene 1634) 1.33 µM
inactive: [9]

CS(=O)(=O)c1ccc(C(=O)C2C(=O)CCCC2=O)c(Cl)c1COCC(F)(F)F
inactive: [11] | [12] | [13]

CC1(C)[C@H](C(=O)O[C@H](C#N)c2cccc(Oc3ccccc3)c2)[C@@H]1/C=C(\Cl)C(F)(F)F
inactive: [1] | [2] | [12] | [4] | [6] | [7] | [8] | [9] | Decorin, DCN (gene 1634) | [10]
active: [11] 20.2 µM | [14] 3.56 µM | [5] 17.1 µM and 14.2 µM | [8] 0.0141 µM

CCOCn1c(-c2ccc(Cl)cc2)c(C#N)c(Br)c1C(F)(F)F
active: [11] 18.6 µM | [12] 10.5 µM | [13] 13.5 µM | [14] 12.1 µM

CCCCCCCCCCCCN(C)C
not listed: [3] | [10] | [11] | [12] | [13] | [14]
inactive: all other assays above

Oc1c(Br)cc(Br)cc1Br
inactive: [2] | [4] | [5] | [6] | [8] | Decorin, DCN (gene 1634)
active: [1] 29.9 µM | [7] 20 µM | [9] 13.9 µM

Cc1cc(C(C)(C)c2ccc(O)c(C)c2)ccc1O
inactive: [5] | [6] | [7] | [8] | [9] | Decorin, DCN (gene 1634)
active: [1] 15.4 µM | [2] 15.1 µM | [4] 19 µM

O=S(=O)(C(Cl)(Cl)Cl)C(Cl)(Cl)Cl
inactive: [9]
active: [1] 3.07 µM | [2] 4.1 µM | [4] 2.64 µM | [5] 4.48 µM | [6] 3.71 µM | [7] 2.53 µM | [8] 3.03 µM | Decorin, DCN (gene 1634) 3.37 µM

Cc1ccc(OP(=O)(Oc2ccc(C)cc2C)Oc2ccc(C)cc2C)c(C)c1
active: [2] 20 µM | [3] 24.9 µM | [5] 12 µM
inactive: [1] | [4] | [6] | [7] | [8] | [9] | Decorin, DCN (gene 1634)

COCC(=O)N(c1c(C)cccc1C)[C@H](C)C(=O)OC
not listed: [10] | [11] | [12] | [13] | [14]
inactive: all other assays above

Cc1cc(C(F)(C(F)(F)F)C(F)(F)F)ccc1NC(=O)c1cccc(I)c1C(=O)NC(C)(C)CS(C)(=O)=O
inactive: [11] | [12] | [13]

OC(Cc1ccccc1Cl)(Cn1cncn1)C1(Cl)CC1 (stereo not drawn)
not listed: [10] | [11] | [12] | [13] | [14]
inactive: all other assays above

CCOP(=S)(OCC)SCS(=O)(=O)C(C)(C)C
not listed: [10] | [11] | [12] | [13] | [14]
inactive: all other assays above

CNC(=O)CSP(=O)(OC)OC
inactive: [11] | [12] | [13]

OC(Cc1ccccc1Cl)(Cn1[nH]cnc1=S)C1(Cl)CC1 (stereo not drawn)
inactive: [13] | [5] | [6] | [7] | Decorin, DCN (gene 1634)
active: [11] 50 µM | [1] 31.4 µM | [2] 30.5 µM | [12] 91 µM | [14] 83.8 µM | [4] 25.3 µM | [8] 34.5 µM | [9] 12.3 µM

CC(C)[C@@H](Nc1ccc(C(F)(F)F)cc1Cl)C(=O)OC(C#N)c1cccc(Oc2ccccc2)c1 (stereo partly drawn)
inactive: [11] | [12] | [13] | [14]

CCOP(=S)(OCC)OP(=S)(OCC)OCC
not listed: [3] | [10] | [11] | [12] | [13] | [14]
inactive: all other assays above

Oc1ccc(Cc2ccc(O)cc2)cc1
not listed: [11] | [12] | [13] | [14]
inactive: all other assays above

Nc1c(Oc2ccccc2)cc(O)c2c1C(=O)c1ccccc1C2=O
inactive: [1] | [2] | [4] | [5] | [6] | [8] | Decorin, DCN (gene 1634)
active: [7] 2.54 µM | [9] 10 µM

NC(=O)c1ccc(N)nc1
active: [11] 11.4 µM | [14] 7.58 µM
inactive: [12] | [13]
